# Screening results (PubChem)
# The list is not random: actives were taken first. Their share in the collection is about 3.8%.
# TrxR1 substrate = rat thioredoxin reductase 1 substrate activity; O89049; purified TrxR1 substrate turnover, NADPH consumption readout; AID 588456; Potency, µM (top dose mostly 114 µM), without a hit: top-dose activity change, negative = substrate turnover; 390,000 tested, 0.01% active; also: nearly all actives have a fitted effect of over 50% in size
#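 Rat TrxR1, dispensed at 90 nM, was prereduced with 400 uM NADPH (final) for 5 min at ~22 deg C, then incubated with compound 15 min before 400 uM selenite. A first-read NADPH fluorescence drop versus no-compound background flagged substrates.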
# GCN5L2 inh = inhibitors of human GCN5L2 histone acetyltransferase. AID 504327. Potency, µM (series often up to 58.9 µM), inactives show at the top dose activity change, negative = inhibition, most hits filed as inhibitors. Q92830. 390,000 tested, 0.21% active. GCN5L2 HAT assay, ThioGlo1 CoA-SH fluorescence
# Target sequence (Q92830 whole entry, looked up): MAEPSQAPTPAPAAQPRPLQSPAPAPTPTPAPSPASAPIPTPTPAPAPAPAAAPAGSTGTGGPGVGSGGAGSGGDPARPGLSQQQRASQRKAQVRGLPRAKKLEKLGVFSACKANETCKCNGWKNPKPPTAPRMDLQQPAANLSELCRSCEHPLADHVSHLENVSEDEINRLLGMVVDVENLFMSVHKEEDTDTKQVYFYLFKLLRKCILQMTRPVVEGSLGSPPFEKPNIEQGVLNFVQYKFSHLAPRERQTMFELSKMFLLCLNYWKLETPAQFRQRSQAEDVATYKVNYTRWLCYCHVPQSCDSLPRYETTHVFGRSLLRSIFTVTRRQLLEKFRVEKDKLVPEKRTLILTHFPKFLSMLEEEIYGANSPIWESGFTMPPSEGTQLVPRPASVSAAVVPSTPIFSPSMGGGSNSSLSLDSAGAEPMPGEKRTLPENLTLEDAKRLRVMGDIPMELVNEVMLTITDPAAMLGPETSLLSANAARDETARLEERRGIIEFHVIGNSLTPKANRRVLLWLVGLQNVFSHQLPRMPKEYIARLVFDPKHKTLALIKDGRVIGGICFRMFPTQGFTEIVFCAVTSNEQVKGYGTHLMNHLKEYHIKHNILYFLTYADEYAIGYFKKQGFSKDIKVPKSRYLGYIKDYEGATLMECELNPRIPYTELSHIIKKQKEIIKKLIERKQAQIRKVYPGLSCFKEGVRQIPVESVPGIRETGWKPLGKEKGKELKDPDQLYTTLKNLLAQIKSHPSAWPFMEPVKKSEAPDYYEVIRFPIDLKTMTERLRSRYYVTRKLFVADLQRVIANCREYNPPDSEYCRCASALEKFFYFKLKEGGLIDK
#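 GCN5L2 (20 nM) in 50mM HEPES pH 7.5, 0.1mM EDTA, 0.01% Tween-20 preincubated 15 min with compounds at room temperature. Reaction started with H3(1-25) 75uM, acetyl-CoA 70uM, ThioGlo1 50uM; CoA-thiol fluorescence (Ex340/Em540) read at 0 and 20 min.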
# TrxR1 inh = inhibitors of rat thioredoxin reductase 1; 390,000 tested, 1% active; O89049; Potency, µM (series often up to 114 µM), for inactives: at the top dose activity change, negative = inhibition, usual class: inhibitors; recombinant rTrxR1, NADPH fluorescence consumption, selenite substrate; also: nearly all actives have a fitted effect of over 65% in size
#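 Rat TrxR1 (90 nM in the dispensed reagent) was pre-reduced with 400 uM NADPH for 5 min at room temperature, then incubated with compound for 15 min. After 400 uM selenite was added, NADPH fluorescence (Ex 340/Em 450 nm) was followed for 8 min.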
# Sfp PPTase inh = inhibitors of Bacillus subtilis Sfp phosphopantetheinyl transferase; Q9F4F7; Biochemical Sfp PPTase activity, qHTS; Potency, µM, for inactives: largest response in the series, negative = inhibition, usual class: inhibitors; 310,000 tested, 3.5% active; AID 1490;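 also: the enzyme is Sfp with the accession as filed and its product quenches rhodamine fluorescence; 0% = enzyme reaction without inhibitor and -100% = no enzyme wells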
#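 Step 1, compound plus 15 nM Sfp-PPTase, 15 min, room temperature. Step 2, add rhodamine-CoA (5 uM) and BHQ-2-YbbR (12.5 uM). Step 3, read 525/598 nm fluorescence at 0 and 30 min.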
# VDR inh = inhibitors of human vitamin D receptor | VDR-SRC2-3 peptide fluorescence polarization, 2 h | Potency, µM, inactives show max response, negative = inhibition, most hits filed as inhibitors | AID 504847 | 400,000 tested, 0.93% active
#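 Inhibition of the VDR/SRC2-3 peptide interaction is quantified by fluorescence polarization. Compounds (23 nl, pintool) incubate with the reagents for 2 hours at ambient room temperature.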
# GLS inh = inhibitors of human glutaminase (GLS); O94925; GLS enzymatic activity, qHTS titration; Potency, µM (highest dose often 45.5 µM), without a hit: at the highest dose activity change, negative = inhibition, usual class: inhibitors; 410,000 tested, 0.21% active
#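 hKGA; 45 mM KH2PO4 pH 8.2 + 0.02% Tween-20; cpd via pin tool; 1 mM Gln soln; GluOx/HRP/Amplex Red; RT 30 min; fluor. t0 & final.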
# Starred values were filed as active, the others as inactive; u = inconclusive; x = no result given; [ ] = another dose, or the depositor's remark. Calls follow the shape of the dose curve; as a rule, active = well fitted curve in the direction sought with a large enough effect; inconclusive = small, poorly fitted or top-dose-only effect, or another doubt; inactive = no such curve, though single readings can be large; an effect the other way counts as inactive or inconclusive. Unless noted, % is scaled to controls: 0 for no effect and ±100 for the full control effect; potency is read from the fitted curve at half-maximal effect.
SMILES,TrxR1 substrate,GCN5L2 inh,TrxR1 inh,Sfp PPTase inh,VDR inh,GLS inh
COCCN1Cc2cccc(C(=O)NCc3ccc4c(c3)OCO4)c2C1=O,-3%,-3%,4%,-4%,8%,1%
CCCCCCCCCCCCCCCC[N+](C)(C)CCN(Cc1ccc(OC)cc1)c1ncccn1,-3%,-7%,1%,14µM*,18%,u
CCNC(=S)NNC(=S)NCc1ccccc1,-11%,3%,-25%,56µM*,-21%,-5%
NS(=O)(=O)c1ccc(-c2ccc(C=C3C(=O)c4ccccc4C3=O)o2)cc1,2%,2%,-2%,18%,-6%,-1%
Cc1ccc(Cn2c(=N)n(CC(=O)c3ccc([N+](=O)[O-])cc3)c3ccccc32)cc1,1%,-3%,3%,35µM*,-20%,-1%
O=C1/C(=C/c2cccnc2)Oc2cc(OS(=O)(=O)c3ccccc3)ccc21,-5%,-12%,-2%,-24%,50µM*,-6%
C=CCn1c(-c2ccc(Cl)cc2)c[nH]c1=S,5%,-3%,6%,3%,-5%,u
Cc1sc(NC(=O)/C=C/C(=O)O)c(C(N)=O)c1-c1ccc(C(C)(C)C)cc1,-12%,-10%,-7%,-55%,79µM*,19%
C[C@H](CO)N1C[C@H](C)[C@@H](CN(C)C(=O)Nc2ccnc(N3CCOCC3)c2)OCc2cnnn2CCCC1=O,x,x,x,x,x,-1%
CC(=O)C1=C(C)NC(SCC(N)=O)=C(C#N)C1CC(C)C (configuration not stated),1%,-17%,-34%,7%,79µM*,0%
CCCCOc1cccc(C(=O)NC(=S)Nc2cccnc2)c1,-12%,-5%,25µM*,-3%,-25%,-2%
N#Cc1ccccc1CSc1ccc(-c2nc3ccccc3[nH]2)cn1,7%,-12%,13%,4.5µM*,3%,7%
CN(CCOc1ccc(C[C@H](Nc2ccccc2C(=O)c2ccccc2)C(=O)O)cc1)c1ccccn1,x,32µM*,-7%,1%,u,x
CCOc1cc(/C=N/NC(=O)c2nnn(-c3nonc3N)c2C)ccc1OCc1ccc(F)cc1,25%[57.1 µM],-6%,42%[57.1 µM],18%,-19%,-5%
CCOc1ccccc1-c1c2cc(O)c(=O)cc-2oc2cc(O)c(O)cc12,-18%,1%,u,32µM*,u,u
Cc1ccc(O)c(Nc2nc(-c3ccccc3)nc3ccccc23)c1,7%[57.1 µM],u,14%[57.1 µM],13%,-3%,-1%
CCOC(=O)c1c(NC(=O)c2ccccc2C)sc2c1CC(C)(C)OC2,15%[57.1 µM],-6%,27%,32µM*,-22%,-6%
COc1ccc(-c2cc(=S)ss2)cc1,x,-14%,x,2%,40µM*,24%
N#CC1C(=O)c2ccccc2C1c1ccccc1 (configuration not stated),5%[11.4 µM],x,8%[11.4 µM],x,45µM*,33%
CCOC(=O)N1CCN(C(=O)C2CCN(S(=O)(=O)N(CC)CC)CC2)CC1,-3%,0%,5%,6%,9%,-1%
O=C1CCCN1CN(C(=O)c1ccc2c(c1)OCO2)c1cccc(Cl)c1,2%,-4%,13%,14%,-4%,x
CN(C)/C=C1/C=C(c2ccccc2)OC1=O,-3%,-4%,22µM*,40µM*,u,5%
Cc1ccc(NC(=O)C(NC2CCCc3ccccc32)c2ccccc2)cc1Cl (configuration not stated),-2%[57.1 µM],-12%,1%[57.1 µM],45µM*,19%,0%
C=CCn1c(C)cc(C2=NNC(=NC(C)(C)C)SC2)c1C,-3%,-1%,u,56µM*,-7%,17%
COc1ccc(-c2noc(CSc3nnc(C)n3-c3ccc(C)cc3)n2)cc1OC,-2%,-9%,5%,x,8%,-10%
SMILES,TrxR1 substrate,GCN5L2 inh,TrxR1 inh,Sfp PPTase inh,VDR inh,GLS inh
CCOC(=O)c1ccccc1NC(=O)c1cn(CC(C)C)c(=O)c2cc(OC)c(OC)cc12,9%[2.29 µM],0%,14%,x,-2%,-1%
Cc1ccccc1CSc1nnc(-c2ccco2)n1Cc1ccco1,2%[57.1 µM],-22%,u,-11%,-13%,-2%
COC(=O)[C@@H]1C[C@H]1[C@@H](NS(=O)(=O)c1ccccc1)c1ccccc1,5%,-2%,18%,3%,5%,6%
Cc1nc(NC(=O)CSc2nc3cccnc3n2Cc2ccccc2)sc1C,-13%,-4%,-16%,0%,-6%,4%
COc1ccc(C(=O)Cn2c(N3CCOCC3)nc3c2c(=O)n(C)c(=O)n3C)cc1,x,-2%,x,21%,x,x
O=C(NCc1ccccc1)N1CCN(c2ccccc2F)CC1,11%[57.1 µM],-23%,20%[57.1 µM],9%,10%,6%
CC(Cl)C(=O)NNc1cccc(Cl)n1 (configuration not stated),10%[57.1 µM],u,u,50µM*,14%,20%
Cc1ccc(CNc2ccc3c(c2)OCO3)cc1,6%,x,u,56µM*,-23%,3%
C=CCNC(=S)Nc1ccc(N(C)C)cc1,6%,2%,-4%,10%,79µM*,-1%
C=C1CCC(O)C/C1=C\C=C1/CCCC2(C)C1CCC2C(C)/C=C/C(C)C(C)C (configuration not stated),x,x,x,-13%,x,x
S=C(Nc1ccc2c(c1)OCO2)Nc1ccc2c(c1)OCO2,-9%,1%,-4%[57.1 µM],-17%,-21%,23%
CCCN1C(=O)S/C(=C\c2ccc(N3CCOCC3)o2)C1=O,-6%[57.1 µM],-21%,7.9µM*,3.2µM*,32µM*,-21%
COCCNc1ncnc2ccc(-c3ccoc3)cc12,x,u,x,1%,40µM*,x
CN(C)c1ccc(C(=O)Nc2ccc(O)c3c(=O)cc(-c4ccccc4Cl)oc23)cc1,1%,-6%,-11%,6%,-1%,25%
CC1CCN(S(=O)(=O)c2ccc(NC(=O)C3CCCCC3C(=O)O)cc2)CC1 (configuration not stated),-10%,x,-11%,x,-8%,11µM*
S=C1SCN(Cc2cccnc2)CN1Cc1ccccc1,6%[57.1 µM],-1%,15%[57.1 µM],-20%,-1%,-14%
O=c1c2ccccc2nc(-c2ccco2)n1/N=C/c1ccccc1O,-2%,0%,-87%,24%,7%,-5%
COCCNC(=O)C1CCCN(C(=O)c2ccc(OC)c(F)c2)CC1 (configuration not stated),x,x,x,x,x,2%
